For part of these data: Measured potencies and affinities stand elsewhere.
Experiments:
Staphylococcus aureus = assay: Antibacterial activity against Staphylococcus aureus MRSA ATCC 43300 (CO-ADD:GP_020); MIC in CAMBH media using NBS plates, by Resazurin F(560/590); format: functional; conditions: Concentration 20 uM, ASSAY_TEST Inhibition of Bacterial Growth, detection method Resazurin, Fluorescence (ex560/em590), MEDIA CAMHB, plate type 384well, CORNING #3640, time 18 hr
Acinetobacter baumannii = assay: Antibacterial activity against Acinetobacter baumannii ATCC 19606 (CO-ADD:GN_034); MIC in CAMBH media using NBS plates, by Resazurin F(560/590); format: functional; conditions: Concentration 20 uM, ASSAY_TEST Inhibition of Bacterial Growth, detection method Resazurin, Fluorescence (ex560/em590), MEDIA CAMHB, plate type 384well, CORNING #3640, time 18 hr
Escherichia coli = assay: Antibacterial activity against Escherichia coli ATCC 25922 (CO-ADD:GN_001); MIC in CAMBH media using NBS plates, by Resazurin F(560/590); format: functional; conditions: Concentration 20 uM, ASSAY_TEST Inhibition of Bacterial Growth, detection method Resazurin, Fluorescence (ex560/em590), MEDIA CAMHB, plate type 384well, CORNING #3640, time 18 hr
Klebsiella pneumoniae = conditions: Concentration 20 uM; ASSAY_TEST Inhibition of Bacterial Growth; detection method Absorption (OD600); MEDIA CAMHB; plate type 384well; NBS; CORNING #3640; time 18 hr
Candida albicans = conditions: 20 µM
Cryptococcus neoformans = conditions: Concentration 20 uM; ASSAY_TEST Inhibition of Fungal Growth; detection method Resazurin; Absorption (OD600-OD570); plate type 384well; NBS; CORNING #3640

Row | Structure (SMILES) | Inhibition (Staphylococcus aureus) [%] | Inhibition (Acinetobacter baumannii) [%] | Inhibition (Escherichia coli) [%] | Inhibition (Klebsiella pneumoniae) [%] | Inhibition (Candida albicans) [%] | Inhibition (Cryptococcus neoformans) [%]
1 | C(=C\c1ccncc1)/c1ccncc1 | -0.23 | -2.33 | 7.13 | 5.66 | -2.45 | -3.12
2 | CC(=O)OC1CCC2(C)C(CCC3C2CC(=O)C2(C)C3CC(N3CC3)C2C(C)=O)C1 (centres undefined) | -6.66 | -5.39 | 9.74 | 4.84 | -0.96 | -1.15
3 | COc1ccccc1[As](=O)(O)CC(O)COc1ccc(Cl)cc1Cl (centres undefined) | 12.48 | -14.57 | 17.37 | 8.74 | -1.45 | -2.68
4 | COc1ccccc1NC(=O)Oc1cccc(OC(=O)c2ccccc2)c1 | 4.53 | -1.36 | -8.4 | 19.47 | 8.34 | -0.97
5 | CCC1CN1P(=O)(Oc1ccc(Cl)cc1)N1CC1CC (centres undefined) | 5.27 | -3.62 | 11.85 | 2.63 | 4.31 | -4.87
6 | O=C1CC(c2ccc(O)cc2)Oc2cc(O)cc(O)c21 (centres undefined) | 9.17 | 6.14 | -5.6 | 10.18 | 4.1 | -1.84
7 | CCCCOP(=O)(OCCCC)C1(C)CC(=O)CC(C)(C)C1 (centres undefined) | 5.73 | -6.49 | -5.15 | 23.67 | 1.05 | -15.51
8 | O=[As](O)(O)c1ccc(/N=N/c2ccc(O)cc2)cc1 | -11.42 | -13.35 | 0.89 | 15.09 | 7.76 | -3.57
9 | Cc1ncc([N+](=O)[O-])n1CCOC(N)=O [BAMNIDAZOLE] | 2.14 | -5.43 | 15.41 | 2.21 | 2.39 | 7.78

From ChEMBL document CHEMBL4296182, “CO-ADD screening of NIH NCI Diversity Set V”
